Screens deposited in PubChem by National Center for Advancing Translational Sciences (NCATS).
Shown are actives, neighbours in structure and some others; about 19% of the full set was active somewhere.
TDP1 block: qHTS Assay for Inhibitors of Tyrosyl-DNA Phosphodiesterase (TDP1). Tyrosyl-DNA phosphodiesterase 1 (Homo sapiens), Q9NUW8. recombinant TDP1, AlphaScreen DNA substrate cleavage. Potency, µM (doses to about 130 µM), for the others: at the highest dose activity change, negative = inhibition, actives largely listed as inhibitors. 0.28% of 350,000 active; further: nearly all actives have a fitted effect of over 40% in size
Target sequence (Q9NUW8 whole entry, looked up): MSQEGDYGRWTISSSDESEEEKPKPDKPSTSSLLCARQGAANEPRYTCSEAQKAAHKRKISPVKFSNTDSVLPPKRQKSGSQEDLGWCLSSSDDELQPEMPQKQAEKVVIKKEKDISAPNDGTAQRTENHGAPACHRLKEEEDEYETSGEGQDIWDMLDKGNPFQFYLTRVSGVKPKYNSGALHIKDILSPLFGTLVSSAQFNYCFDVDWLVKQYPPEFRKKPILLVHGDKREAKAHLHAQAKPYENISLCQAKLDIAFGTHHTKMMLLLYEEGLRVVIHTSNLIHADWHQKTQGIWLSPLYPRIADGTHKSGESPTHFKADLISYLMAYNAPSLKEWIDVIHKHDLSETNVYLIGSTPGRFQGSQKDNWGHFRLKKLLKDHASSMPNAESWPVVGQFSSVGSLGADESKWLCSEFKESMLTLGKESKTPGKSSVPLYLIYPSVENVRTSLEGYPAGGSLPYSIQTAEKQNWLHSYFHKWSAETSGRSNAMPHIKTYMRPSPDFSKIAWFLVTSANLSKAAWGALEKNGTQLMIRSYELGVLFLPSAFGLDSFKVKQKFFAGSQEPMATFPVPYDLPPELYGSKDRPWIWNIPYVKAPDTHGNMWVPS
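Here, a 5' biotin and 3' phosphotyrosine-FITC DNA oligonucleotide reports Tdp1 activity: intact substrate bridges AlphaScreen beads, while cleavage leaves a 3' phosphate and drops signal. All incubations at room temperature.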
VP16 counter: VP16 counterscreen qHTS for inhibitors of ROR gamma transcriptional activity. Drosophila S2 Gal4-VP16 UAS-luciferase, luminescence, 20 h. Potency, µM (highest dose often 53.6 µM), inactives show top-dose activity, negative = inhibition, actives largely listed as inhibitors. 3.5% of 310,000 active;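 further: Gal4-VP16 expression switched on by copper sulfate through the metallothionein promoter; nearly all actives have a fitted effect of over 50% in size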
TDP1 cell noCPT: qHTS for Inhibitors of human tyrosyl-DNA phosphodiesterase 1 (TDP1): qHTS in cells in absence of CPT; Potency, µM (doses to about 46.2 µM), without a hit: at the top dose activity change, negative = growth inhibition, hits mostly inhibitors; 15% of 420,000 active; DT40 Tdp1-/- hTDP1 cells, no CPT, ATP luminescence, 48 h; further: nearly all actives have a fitted effect of over 55% in size
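Camptothecin absent (DMSO only). Human TDP1-complemented DT40 knockout cells, 400 cells/well, 37 °C for minimum 48 hr; ATP measured via CellTiter-Glo, 30 min dark incubation, luminescence.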
RORg inh: qHTS for inhibitors of ROR gamma transcriptional activity; Drosophila S2 Gal4-RORgamma UAS-luciferase reporter, 20 h; Potency, µM (doses to about 53.6 µM), without a hit: top-dose activity change, negative = inhibition, most hits filed as inhibitors; AID 2551, 2010; 5.4% of 310,000 active; Nuclear receptor ROR-gamma (Mus musculus), P51450; further: nearly all actives have a fitted effect of over 60% in size
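In this cell-based reporter format, copper sulfate (700 uM final) drives Gal4–ROR gamma fusion expression from a metallothionein promoter in Drosophila Schneider cells; compounds preincubated 1 hr, reporter read after 20 hr at ambient temperature.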
TDP1 cell CPT: qHTS for Inhibitors of human tyrosyl-DNA phosphodiesterase 1 (TDP1): qHTS in cells in presence of CPT; chicken DT40 Tdp1-/-;hTDP1 cells + 20 nM CPT, ATP luminescence, 48 h; Potency, µM (titrated, usually from 46.2 µM), for inactives: top-dose activity change, negative = growth inhibition, actives largely listed as inhibitors; 12% of 420,000 active; AID 686979, 2013; further: nearly all actives have a fitted effect of over 55% in size
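Chicken DT40 Tdp1-/- cells complemented with human TDP1, 400 cells/well, exposed to compounds plus 20 nM camptothecin for at least 48 h at 37 C; viability read as ATP content by CellTiter-Glo luminescence.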
* marks the source's active call; other numbers are inactive results; ? = inconclusive; nt = not tested or not shown; [ ] = dose if it differs, or a comment. The call rests on the fitted dose curve; in most records, active means well fitted curve in the direction sought with a large enough effect; inconclusive means small, poorly fitted or top-dose-only effect, or another doubt; inactive means no such curve, though single readings can be large; an effect the other way counts as inactive or inconclusive. On the % scale 0 is the no-effect control and ±100 the full control effect; potency means the concentration at half of the fitted maximal effect.

SMILES | TDP1 block | VP16 counter | TDP1 cell noCPT | RORg inh | TDP1 cell CPT
C=CC(C)Sc1nc2c(c(=O)n(C)c(=O)n2C)n1Cc1ccccc1Cl (stereo not given) | 1% | 3% | ? | 21% | ?
Cc1cc2c(sc3ccccc32)c(C)n1 | 8% | 4% | ? | ? | -16%
O=C(CN1C(=O)C2C3CC(C(Br)C3Br)C2C1=O)N1CCN(Cc2ccccc2)CC1 (stereo not given) | nt | ? | 0% | 7% | 15%
O=S(=O)(Nc1ccccc1N1CCOCC1)c1ccccc1C(F)(F)F | -2% | nt | 18µM* | nt | ?
COc1ccc(-c2cc(NCc3ccc(C)cc3)n3cnnc3n2)cc1 | -2% | nt | 13µM* | nt | 15µM*
CCc1ccc2c(O)c3c(cc2c1C(=O)OC)C(=O)c1c(O)ccc(O)c1C3=O | -11% | -10% | 1% | 2% | -10%
O=C(Nc1ccccc1F)C1CCN(S(=O)(=O)c2ccc3c(c2)CCCN3C(=O)C2CCC2)CC1 | 5% | nt | ? | nt | ?
Cn1c(=O)c2cc(NC(=S)NC3CC3)ccc2n1Cc1ccccc1 | nt | nt | -21% | nt | -32%
CCN1CCN(Cc2c(O)ccc3oc(C)c(C(=O)Nc4cccc(C(F)(F)F)c4)c23)CC1 | 1% | nt | ? | nt | 15µM*
O=Cc1cn(CC(=O)Nc2ccc(F)cc2)c2ccccc12 | 6% | -22% | 9.2µM* | ? | ?
COc1cccc(NC(=O)Nc2cc(C)ccc2F)c1 | 0% | 6% | -31% | 34% | -17%
CC(OC(=O)c1ccc(Cl)cc1)C(=O)NCC1CCCCC1 (stereo not given) | 1% | nt | 10% | nt | -21%
Cc1cccc(-n2cnc3cc(C(=O)NCc4ccccc4Cl)ccc32)c1 | 13% | nt | ? | nt | 16µM*
CC(C)(C)S(=O)N1Cc2ccc(CO)cc2[C@@H]1CCO (stereo not given in full) | nt | nt | -4% | nt | ?
CCOC(=O)N1CCC(NC(=O)c2cnn(-c3cccc(C)c3)c2-n2cccc2)CC1 | -3% | nt | 18µM* | nt | 16µM*
O=C(COc1ccccc1)Nc1ccc(S(=O)(=O)NCc2ccco2)cc1 | 1% | 0% | ? | -17% | ?
Cc1nc(SCC(=O)Nc2ccc(C)c(Cl)c2)cc(-c2ccccc2)n1 | -5% | nt | ? | nt | 23µM*
CCC(=O)Nc1c(-c2ccccc2)c(=O)c2ccccc2n1C | 3% | -5% | -6% | 10% | -4%
COc1ccc(NC(=O)CSc2nnc(CNC(=O)c3ccco3)o2)cc1 | 1% | 5% | 14% | -3% | -29%
N#CC1=C2Sc3ccccc3N2CCCC1=O | -8% | 11% | -2% | 0% | 1%
Cc1ccccc1OCC(=O)N/N=C/c1cccc(Oc2ccc([N+](=O)[O-])cc2[N+](=O)[O-])c1 | 2% | 0% | 21µM* | ? | 15µM*
Cc1cccn2c(=O)nc(SCC(=O)N3CCCCCC3)nc12 | nt | nt | ? | nt | -24%
COc1ccccc1NC(=O)C1=C(C)Nc2nc(SCc3ccccc3)nn2C1c1ccccn1 (stereo not given) | 6% | nt | ? | nt | 8.2µM*
O=C(CN1C(=O)NC2(CCc3ccccc32)C1=O)c1ccc(Br)cc1 (stereo not given) | 6% | nt | -26% | nt | ?
Cc1ccccc1NC(=O)C(C)c1cccc(C(=O)c2ccccc2)c1 (stereo not given) | -2% | 0% | ? | 8% | -14%
SMILES | TDP1 block | VP16 counter | TDP1 cell noCPT | RORg inh | TDP1 cell CPT
Cc1ccc(Nc2sc(C(=O)c3ccccc3)c(N)c2C(=O)Nc2ccc(Cl)cc2)cc1 | 10% | nt | 18µM* | nt | ?
O=C(Nc1cccc(O)c1)c1cc(-c2cccs2)on1 | 7% | 3.5µM* | ? | 2µM* | ?
COc1ccc(C2C(C(=O)NCc3ccccn3)c3ccccc3C(=O)N2C)cc1OC (stereo not given) | 4% | -17% | -4% | -17% | 11%
Cc1ccc(S(=O)(=O)Oc2ccc(/C=C(/NC(=O)c3ccccc3)C(=O)NCCCC(=O)O)cc2)cc1 | -6% | -2% | 3% | -7% | 31%
COc1ccc(C(=O)N(Cc2ccccc2)Cc2cc3cc4c(cc3[nH]c2=O)OCCO4)cc1 | 3% | -4% | 11µM* | -4% | 11µM*
COc1ccc(C(=O)n2c(-c3ccco3)nc3ccccc32)cc1 | 7% | -3% | 4.1µM* | -31% | 6.5µM*
CC1CCc2sc3ncn4nc(C(=O)NCc5ccco5)nc4c3c2C1 (stereo not given) | 0% | -1% | ? | -23% | ?
COc1cc(C=NN2CCCCC2)cc(OC)c1OC | nt | nt | 0% | nt | 2%
O=S(=O)(c1cccc(C(F)(F)F)c1)N1CCC(Oc2ccc(-n3cnnn3)cc2)CC1 | 5% | nt | 4.6µM* | nt | 5.8µM*
COc1ccc(S(=O)(=O)N2CCCCCC2)cc1C(=O)N1CCN(c2ccccc2O)CC1 | 2% | nt | ? | nt | 15µM*
Cn1c(=O)c2c(nc(Oc3ccc(F)cc3)n2Cc2ccc(F)cc2)n(C)c1=O | -1% | nt | nt | nt | nt
CCOc1ccc(C(=O)NCC(=O)Nc2ccc3c(c2)OCO3)cc1OCC | -8% | nt | 5% | nt | -1%
COc1ccc(C(=O)NCC(=O)OCc2cccc(Br)c2)cc1 | 3% | 1% | -4% | 4% | 1%
CCN(CC)S(=O)(=O)c1ccc(OC)c(NC(=O)CSCc2c(C)noc2C)c1 | -1% | nt | 23µM* | nt | ?
CCCN(Cc1cccs1)C(=O)Nc1ccccc1C | 3% | nt | ? | nt | -27%
COc1ccc(NC(=O)c2c(NCc3cccs3)sc3c2CCCC3)cc1 | 3% | nt | 21µM* | nt | ?
O=C(CCCN1C(=O)/C(=C\c2ccccc2)SC1=S)Nc1ccc(O)cc1C(=O)O | 7% | ? | -5% | ? | -14%
CC(=O)Nc1sc(N/N=C\c2cccc(Cl)c2)nc1-c1cccs1 | 7% | ? | ? | ? | -22%
CCOC(=O)c1c(C)c2c(n1C)CCC/C2=N\O | 3% | 22% | -28% | 11% | 1%
CCC(=O)Nc1cccc(C(=O)OC)c1 | -4% | -6% | -42% | 10% | 1%
O=C(c1ccc2c(c1)OCO2)c1cn(Cc2ccc(Cl)cc2)c2ccc(F)cc2c1=O | 2% | nt | 21µM* | nt | ?
CCCCCC(=O)Nc1nc2ccccc2[nH]1 | 1% | ? | 8.2µM* | 6.3µM* | 9.2µM*
